This is an account of results in PubChem BioAssay (Tox21).

Assay [1] is described as follows: qHTS assay to identify small molecule agonists of the constitutive androstane receptor (CAR) signaling pathway - cell viability counter screen (AID 1224836). Further: nearly all actives have a fitted effect of over 45% in size. In outline: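 23 h treatment, 37 C, 5% CO2. Cell line: HepG2 stably expressing hCAR with a CYP2B6-2.2kb construct. Co-treatment: PK11195, 0.75 uM final. Read-out: CellTiter-Fluor fluorescence intensity.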
On the technique in general: In qHTS, concentration-response curves come from the screen itself.

Assay [2] is described as follows: qHTS assay to identify small molecule antagonists of the constitutive androstane receptor (CAR) signaling pathway - cell viability counter screen (AID 1224837). Further: nearly all actives have a fitted effect of over 45% in size. Put shortly: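 Multiplexed cytotoxicity read-out for the CAR antagonist screen: double-stable HepG2-CYP2B6-hCAR cells co-treated with 50 nM CITCO (final) and compound over 15 concentrations, incubated 23 hr, then assessed by CellTiter-Fluor fluorescence.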

Assay [3] addresses Nuclear receptor subfamily 1 group I member 3 (Homo sapiens) (UniProt Q14994). As to the kind of experiment: qHTS assay to identify small molecule antagonists of the constitutive androstane receptor (CAR) signaling pathway (AID 1224838). Further: nearly all actives have a fitted effect of over 40% in size. In outline:
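Compounds were titrated across 15 concentrations onto HepG2 cells double-stably expressing hCAR and a CYP2B6-2.2kb reporter, together with 50 nM CITCO (final). After 24 h at 37 C, luciferase activity was measured by luminescence.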

For assay [4] the target is unchanged. As to the kind of experiment: qHTS assay to identify small molecule agonists of the constitutive androstane receptor (CAR) signaling pathway (AID 1224839). Further: nearly all actives have a fitted effect of over 15% in size. Further: potency means the concentration at half of the fitted maximal effect.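 On activation: HepG2 cells stably carrying human CAR and a CYP2B6 luciferase reporter.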 Put shortly: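 Compounds tested at 15 concentrations on HepG2 cells stably harbouring hCAR and CYP2B6-2.2kb reporter constructs, co-treated with PK11195 (0.75 uM final), 24 h at 37 C; luminescent reporter signal quantified.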

The nature of assay [5]: qHTS assay to identify small molecule antagonists of the estrogen related receptor signaling pathway with the pleiotropic PPARgamma coactivator (PGC) from Tox21 10K library - cell viability counter screen (AID 1224840; active means well fitted cell-killing curve with a large enough effect in the repeat runs, not every such curve was filed as active; further: nearly all actives have a fitted effect of over 40% in size). In outline:
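Step one, plate 2,000 PGC/ERR cells per well; step two, incubate 6 h at 37 C/5% CO2; step three, pin-transfer compounds; step four, incubate 17.5 h; step five, add CellTiter-Fluor and read fluorescence after 30 min.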

The nature of assay [6]: qHTS assay to identify small molecule antagonists of the estrogen related receptor signaling pathway with the pleiotropic PPARgamma coactivator (PGC) from Tox21 10K library (AID 1224841; call rule not given here; further: actives are mostly falling curves and most rising ones were filed inactive; nearly all actives have a fitted effect of over 50% in size). Put shortly: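 Antagonism in this quantitative HTS is taken from loss of luciferase signal in PGC/ERR cells. Cells (2,000/well) are treated with compounds in DMSO after a 6 h settling period and read by One-Glo luminescence after 18 h.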

The nature of assay [7]: qHTS assay to identify small molecule agonists of the estrogen related receptor signaling pathway with the pleiotropic PPARgamma coactivator (PGC) from Tox21 10K library (AID 1224842). Further: nearly all actives have a fitted effect of over 15% in size. In outline:
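PGC/ERR reporter cells (NTP line) were seeded 2,000 per well, rested 6 h at 37 C/5% CO2, then pin-dosed with compounds in DMSO for 18 h at 37 C; luciferase read by One-Glo luminescence after 30 min at room temperature.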

Assay [8] has as its target Thyrotropin receptor (Homo sapiens) (UniProt P16473). As to the kind of experiment: qHTS assay to identify small molecule agonists of the thyroid stimulating hormone receptor (TSHR) signaling pathway (AID 1224843; calls by dose curve; further: nearly all actives have a fitted effect of over 45% in size). In outline:
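TSHR-expressing HEK293 cells (800 per well) were exposed to compounds for 30 min at room temperature. cAMP was then detected by HTRF competition with cAMP-d2 and anti-cAMP cryptate, read after 1 h at room temperature. Fifteen concentrations, triplicate.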

Assay [9] in a line: qHTS assay to identify small molecule agonists of the hypoxia (HIF-1) signaling pathway - cell viability counter screen (AID 1224844; calls by dose curve; further: nearly all actives have a fitted effect of over 50% in size; further: potency means the concentration at half of the fitted maximal effect). Put shortly: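 Tox21 10K compounds were added to HRE-bla ME-180 cells (0.5% dialyzed FBS) and incubated 17 hrs at 37C; ATP-based CellTiter-Glo luminescence then reported cell viability in the same wells.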
A short description of assay [10]: qHTS assay to identify small molecule agonists of H2AX (AID 1224845; active means well fitted activation curve with a large enough effect in the signal ratio in the repeat runs, not every such curve was filed as active; the % refers to the signal ratio). Put shortly:
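Wild-type CHO-K1 cells plated overnight, then exposed 3 hr at 37C to compounds at 15 concentrations (0.76% DMSO). Lysed, then HTRF anti-pH2AX(S139)-cryptate/anti-H2AX-d2 detection after 24 hr at room temperature; emissions 665 and 620 nm.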

Assay [11] is described as follows: qHTS assay to identify small molecule agonists of the hypoxia (HIF-1) signaling pathway (AID 1224846; active means well fitted activation curve with a large enough effect in the signal ratio in the repeat runs, not every such curve was filed as active; the % refers to the signal ratio). Put shortly:
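Steps: seed ME-180 HRE-bla cells (2,000/well, 0.5% dialyzed FBS); incubate 5 hrs at 37C; pin-transfer compounds or DMSO; incubate 17 hrs; add LiveBLAzer B/G substrate CCF4-AM; measure reporter activation by FRET.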

The nature of assay [12]: qHTS assay to identify small molecule agonists of H2AX - cell viability counter screen (AID 1224847; calls by dose curve; further: nearly all actives have a fitted effect of over 30% in size; further: potency means the concentration at half of the fitted maximal effect). Put shortly: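 Compounds tested at 15 concentrations were incubated 3 hr at 37C with wild-type CHO-K1 cells; cellular ATP-based luminescence (CellTiter-Glo) indicated viability.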
A short description of assay [13]: qHTS assay to identify small molecule antagonists of the estrogen related receptor (ERR) signaling pathway from Tox21 library (AID 1224848). Further: nearly all actives have a fitted effect of over 50% in size. In outline:
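Cells: ERR line, 2,000/well; 6 h preincubation 37 C/5% CO2. Cpd in DMSO via pin tool; 18 h, 37 C. ONE-Glo, 30 min RT, luminescence.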

A short description of assay [14]: qHTS assay to identify small molecule agonists of the estrogen related receptor (ERR) signaling pathway from Tox21 library (AID 1224849; calls by dose curve; further: nearly all actives have a fitted effect of over 15% in size). As to conditions: ERR reporter cell line, ONE-Glo luciferase, 18 h; at 92.4 µM (top of the series) unless noted. In outline: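 Agonist signal is luciferase luminescence from an ERR reporter cell line treated 18 h at 37 C with DMSO-dissolved compounds, read 30 min after ONE-Glo addition at room temperature.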

Assay [15] can be described thus: qHTS RealTime-Glo MT Cell Viability Assay in HepG2 cells - 24 hour (AID 1224867). Further: nearly all actives have a fitted effect of over 50% in size. Put shortly: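 HepG2 suspension premixed with RealTime-Glo reagents is plated at 600 cells per well and left 5 h at 37 C/5% CO2. Compounds in DMSO then go in, and bioluminescence reflecting viable cell number is recorded over 40 h.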
The nature of assay [16]: A CellTox Green Cytotoxicity Assay to monitor cytotoxicity in HEK293 cells - 0 hour (AID 1224869). Further: nearly all actives have a fitted effect of over 50% in size. In outline: (§1)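 Cytotoxicity was tracked continuously in HEK293 cells by a DNA-binding dye excluded from viable cells. Compounds were transferred in DMSO 5 h after seeding; fluorescence was recorded at intervals up to 40 h.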
Assay [17] is described as follows: qHTS RealTime-Glo MT Cell Viability Assay in HEK293 cells - 16 hour (AID 1224872). In outline: (§2)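 Reads taken at 0, 8, 16, 24, 32 and 40 h from the same wells. HEK293 cells (600/well) carried RealTime-Glo reagents from seeding, with compound added after a 5 h settle at 37 C.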
Assay [18] in a line: qHTS RealTime-Glo MT Cell Viability Assay in HEK293 cells - 32 hour (AID 1224868). Put shortly: as §2
Assay [19] in a line: A CellTox Green Cytotoxicity Assay to monitor cytotoxicity in HEK293 cells - 40 hour (AID 1224871). Further: nearly all actives have a fitted effect of over 45% in size. Further: potency means the concentration at half of the fitted maximal effect. Put shortly:
as §1

Assay [20] is described as follows: qHTS RealTime-Glo MT Cell Viability Assay in HepG2 cells - 40 hour (AID 1224870). Further: nearly all actives have a fitted effect of over 50% in size. Put shortly: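 HepG2 cells mixed with RealTime-Glo MT reagents (NanoLuc plus cell-permeant prosubstrate) were seeded at 600 cells/well, incubated 5 h at 37 C/5% CO2, then pinned with compounds in DMSO; nonlytic luminescence tracked viability during 40 h treatment.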

Molecules are shown by their SMILES. Unmarked numbers belong to inactive results. Inconclusive results are not listed. Active and inactive are the calls of the source. Unless noted, the call rests on the fitted dose curve; in most records, active means well fitted curve in the direction sought with a large enough effect in the repeat runs; inconclusive means weak or mixed curves; inactive means no such curve, though single readings can be large; an effect the other way counts as inactive or inconclusive.
On the % scale 0 is the no-effect control and ±100 the full control effect.

Sequence of Nuclear receptor subfamily 1 group I member 3 (Homo sapiens) (Q14994 whole entry, looked up): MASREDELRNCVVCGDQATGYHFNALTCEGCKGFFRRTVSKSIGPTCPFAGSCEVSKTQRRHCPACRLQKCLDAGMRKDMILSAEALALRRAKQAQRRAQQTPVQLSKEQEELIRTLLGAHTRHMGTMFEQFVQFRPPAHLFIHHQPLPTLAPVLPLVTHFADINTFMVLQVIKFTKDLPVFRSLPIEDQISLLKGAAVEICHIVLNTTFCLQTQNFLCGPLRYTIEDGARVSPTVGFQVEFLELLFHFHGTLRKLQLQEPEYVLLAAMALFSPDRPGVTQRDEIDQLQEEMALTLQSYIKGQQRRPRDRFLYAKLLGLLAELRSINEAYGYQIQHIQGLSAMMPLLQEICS
Sequence of Thyrotropin receptor (Homo sapiens) (P16473 whole entry, looked up): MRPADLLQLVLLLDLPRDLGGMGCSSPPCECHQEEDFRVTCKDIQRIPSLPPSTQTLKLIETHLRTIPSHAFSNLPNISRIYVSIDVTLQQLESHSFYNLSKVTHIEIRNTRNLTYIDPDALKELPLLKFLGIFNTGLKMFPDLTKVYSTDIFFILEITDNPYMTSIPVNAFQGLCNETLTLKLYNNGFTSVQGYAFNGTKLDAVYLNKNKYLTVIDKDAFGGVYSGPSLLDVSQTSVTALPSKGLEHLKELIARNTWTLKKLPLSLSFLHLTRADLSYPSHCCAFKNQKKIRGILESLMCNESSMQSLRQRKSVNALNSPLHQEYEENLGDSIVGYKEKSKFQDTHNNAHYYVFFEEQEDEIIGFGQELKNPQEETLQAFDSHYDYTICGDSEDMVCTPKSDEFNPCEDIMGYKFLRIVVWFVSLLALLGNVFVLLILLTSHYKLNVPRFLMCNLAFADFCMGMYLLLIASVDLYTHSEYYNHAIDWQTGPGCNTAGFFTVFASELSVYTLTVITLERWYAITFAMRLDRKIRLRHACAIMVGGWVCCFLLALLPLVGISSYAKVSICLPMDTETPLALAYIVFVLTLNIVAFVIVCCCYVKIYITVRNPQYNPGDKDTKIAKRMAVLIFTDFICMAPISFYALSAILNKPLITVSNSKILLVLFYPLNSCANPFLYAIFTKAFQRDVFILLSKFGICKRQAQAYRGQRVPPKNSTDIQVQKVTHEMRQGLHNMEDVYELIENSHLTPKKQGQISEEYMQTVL

Turning to `CCCCCCCCCC(=O)N(C)C`, the Potency entry in [1], in assay [2], in assay [3], in assay [5], in [6] and in assay [7] was “inactive” throughout. Moreover, the Potency result in [8], in assay [9], in assay [10], in [12], in assay [13] and in [15] was “inactive” each time. The Potency entry in assay [16] and in assay [17] was “inactive” throughout. The Potency in [4] was 55.3 µM (active). Moreover, in [11], the call was inactive. The activity change, positive = activation in assay [14] was 3.98%.
For the compound `CC(C)=CCCC(C)O` (stereo not drawn), the Potency result in [1], in [2], in [3], in assay [4], in assay [5] and in assay [6] was “inactive” in each case. For the same compound, the Potency entry in assay [7], in [8], in assay [9], in assay [10], in [12] and in [13] was “inactive” throughout. Moreover, the Potency entry in assay [15], in [18], in [16], in [19] and in assay [17] was “inactive” each time. In assay [11], the compound was classed as inactive. Besides, the activity change, positive = activation in [14] is 0.538%.
With `O=C1OC(=O)c2cccc3cccc1c23`, the Potency result in assay [1], in assay [2], in [3], in [4], in assay [5] and in assay [6] was “inactive” in each case. The Potency result in assay [7], in assay [9], in assay [13], in assay [15], in assay [18] and in assay [16] was “inactive” each time. Further, the Potency result in assay [20], in assay [19] and in [17] was “inactive” throughout. Also, the call in [11] was inactive. Further, in assay [14], the activity change, positive = activation was -2.65%.
Regarding `Brc1ccccc1-c1ccccc1`, the Potency result in assay [1], in assay [2], in assay [3], in [4], in [5] and in assay [7] was “inactive” each time. For the same compound, the Potency result in [13], in assay [15], in [18] and in assay [20] was “inactive” throughout. The Potency in [9] is 36.8 µM (active).
Regarding `O=Nc1ccc(NO)cc1`, the Potency result in assay [1], in assay [2], in assay [3], in assay [4], in [5] and in assay [6] was “inactive” throughout. Besides, the Potency result in assay [7], in [9], in assay [12], in assay [13], in assay [15] and in assay [16] was “inactive” in each case. In addition, the Potency result in assay [20] and in assay [17] was “inactive” throughout.
With `CCCC(CC)CCCCCCCN` (stereo not drawn), the Potency result in assay [1], in assay [2], in assay [3], in assay [4], in assay [5] and in [6] was “inactive” in each case. For the same compound, the Potency entry in [7], in [10], in assay [15], in assay [16] and in assay [20] was “inactive” each time. Also, the Potency in assay [9] was 50.2 µM (active); in assay [12] it was 103 µM (active); in assay [19] it was 50.2 µM (active). Also, the activity change, positive = activation in assay [14] was -20.1%.
In the case of `COC(=O)CC#N`, the Potency result in assay [1], in assay [2], in assay [3], in [4], in [5] and in assay [8] was “inactive” each time. In addition, the Potency result in assay [9], in [10], in assay [12], in assay [18], in assay [16] and in assay [20] was “inactive” in each case. The Potency result in assay [19] and in assay [17] was “inactive” in each case. Also, the outcome in [11] was inactive.
